Values joined by “and” are separate entries in the source; they are usually repeats but may differ in a detail not shown here. Equal values may be shown once. Out of some 5,500 compounds screened, about 2,000 (36%) were called active. Not shown: some 18% with an inconclusive outcome. Rule as the data show it: active = normalized growth mostly below about 0.91 (no sharp cut-off); inconclusive = no clear call, values can overlap the other calls; inactive = mostly above about 0.92. The list shows a part of the results.
Experiment: chemical genetic growth profiling, strain panel (AID 1159580);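 also: tested at 20 µM; growth read once vehicle control cultures reached saturation at 30 °C; 1 = growth at the plate median or of vehicle wells; lower values mean less growth of the strain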
Details: S. cerevisiae deletion strains, growth OD

Measured: normalized growth

CC(C)(Oc1ccc(CCNC(=O)c2ccc(Cl)cc2)cc1)C(=O)O
inactive: locus YAL013W, strain DEP1, active compounds read low 1.02 | locus YAL021C, strain ccr4, active compounds read low 0.982 | locus YAL026C, strain drs2, active compounds read low 0.985 | locus YAL030W, strain snc1, active compounds read low 0.996 | locus YBL061C, strain skt5, active compounds read low 0.999 | locus YBR009C, strain hhf1, active compounds read low 0.975 | locus YBR021W, strain FUR4, active compounds read low 1.02 | locus YBR023C, strain chs3, active compounds read low 0.986 | locus YBR171W, strain sec66, active compounds read low 0.978 | locus YBR229C, strain ROT2, active compounds read low 1.01 | locus YBR231C, strain swc5, active compounds read low 1.01 | locus YBR279W, strain paf1, active compounds read low 0.972 | locus YCL011C, strain gbp2, active compounds read low 0.982 | locus YCL016C, strain dcc1, active compounds read low 0.971 | locus YCL029C, strain bik1, active compounds read low 1.02 | locus YCL069W, strain vba3, active compounds read low 0.988 | locus YCR088W, strain abp1, active compounds read low 0.985 | locus YDL005C, strain med2, active compounds read low 0.984 | locus YDL035C, strain GPR1, active compounds read low 1.04 | locus YDL040C, strain nat1, active compounds read low 0.995 | locus YDL074C, strain BRE1, active compounds read low 1.01 | locus YDL101C, strain DUN1, active compounds read low 1.01 | locus YDL134C, strain PPH21, active compounds read low 1.05 | locus YDL185W, strain tfp1, active compounds read low 1.02 | locus YDL192W, strain arf1, active compounds read low 1.01 | locus YDR001C, strain nth1, active compounds read low 0.987 | locus YDR069C, strain doa4, active compounds read low 0.968 | locus YDR101C, strain arx1, active compounds read low 0.995 | locus YDR137W, strain rgp1, active compounds read low 0.988 | locus YDR150W, strain NUM1, active compounds read low 1.01 | locus YDR159W, strain sac3, active compounds read low 0.939 | locus YDR162C, strain NBP2, active compounds read low 1.03 | locus YDR195W, strain ref2 0.993 | locus YDR297W, strain sur2, active compounds read low 0.998 | locus YDR318W, strain mcm21, active compounds read low 1.02 | locus YDR334W, strain swr1, active compounds read low 0.995 | locus YDR335W, strain msn5, active compounds read low 0.977 | locus YDR388W, active compounds read low 1.01 | locus YDR392W, strain spt3, active compounds read low 0.882 | locus YDR502C, strain sam2, active compounds read low 1.02 | locus YEL003W, strain gim4, active compounds read low 1.01 | locus YEL037C, strain rad23, active compounds read low 0.99 | locus YEL061C, strain CIN8 (second series), active compounds read low 0.997 | locus YEL061C, strain CIN8, active compounds read low 1.01 | locus YER015W, strain faa2, active compounds read low 0.995 | locus YER016W, strain bim1, active compounds read low 0.971 | locus YER110C, active compounds read low 1 | locus YER111C, strain swi4, active compounds read low 0.984 | locus YER155C, strain BEM2 (second series), active compounds read low 0.975 | locus YER155C, strain BEM2, active compounds read low 1.01 | locus YER167W, strain BCK2, active compounds read low 1.01 | locus YFR010W, strain ubp6, active compounds read low 1.01 | locus YGL078C, strain dbp3, active compounds read low 1.02 | locus YGL086W, strain mad1, active compounds read low 1.01 | locus YGL167C, strain pmr1, active compounds read low 1 | locus YGL173C, strain kem1, active compounds read low 1 | locus YGL227W, strain vid30, active compounds read low 0.977 | locus YGL240W, strain doc1, active compounds read low 0.984 | locus YGL248W, strain PDE1, active compounds read low 1.01 | locus YGL253W, strain hxk2, active compounds read low 0.994 | locus YGR078C, strain PAC10, active compounds read low 1 | locus YGR135W, strain pre9, active compounds read low 1.02 | locus YGR252W, strain gcn5, active compounds read low 1.02 | locus YHR013C, strain ard1, active compounds read low 0.963 | locus YHR027C, strain rpn1, active compounds read low 0.986 | locus YHR030C, strain SLT2, active compounds read low 1.02 and 0.997 | locus YHR079C, strain IRE1 (second series), active compounds read low 1.02 | locus YHR079C, strain IRE1, active compounds read low 0.995 | locus YHR094C, strain hxt1, active compounds read low 1.01 | locus YHR129C, strain ARP1, active compounds read low 1.01 | locus YHR142W, strain chs7, active compounds read low 0.999 | locus YHR200W, strain rpn10, active compounds read low 1.03 | locus YIL066C, strain RNR3, active compounds read low 1.02 | locus YIL073C, strain SPO22, active compounds read low 1.15 | locus YIL125W, strain kgd1, active compounds read low 1.01 | locus YIR030C, strain dcg1, active compounds read low 1.02 | locus YJL092W, strain hpr5, active compounds read low 0.996 | locus YJL095W, strain BCK1 (second series), active compounds read low 0.983 | locus YJL095W, strain BCK1, active compounds read low 1 and 0.972 | locus YJL115W, strain asf1, active compounds read low 0.978 | locus YJL129C, strain trk1, active compounds read low 0.955 | locus YJL134W, strain LCB3, active compounds read low 1.01 | locus YJL154C, strain vps35, active compounds read low 0.98 | locus YJL164C, strain tpk1, active compounds read low 0.986 | locus YJL166W, strain qcr8, active compounds read low 0.992 | locus YJL168C, strain set2, active compounds read low 1.01 | locus YJL187C, strain SWE1 (second series), active compounds read low 1.01 | locus YJL187C, strain SWE1, active compounds read low 0.996 | locus YJR043C, strain POL32, active compounds read low 1.02 | locus YJR066W, strain TOR1, active compounds read low 0.967
